Compound activity (PubChem)
HT1080 IDH1KD tx – HT-1080 IDH1 knockdown cell toxicity (counter line); HT-1080 IDH1 knockdown viability, ATP luminescence, 48 h; Potency, µM (doses to about 46.1 µM), without a hit: top-dose activity, negative = toxicity, hits mostly cytotoxic; 2% of 360,000 active;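 note: 0% = DMSO wells and -100% = cell-free medium wells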
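In this qHTS, HT-1080 cells depleted of IDH1 are exposed for 48 h at 37 °C to compound titrations. Toxicity is scored from CellTiter-Glo luminescence, with DMSO as full viability and medium alone as none.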
TGFb SMAD3 inh – TGF-b pathway inhibition | 1.2% of 410,000 active | Potency, µM (titrated, usually from 46.1 µM), for inactives: at the top dose activity, negative = inhibition, hits mostly inhibitors | HepG2 CAGA-GFP TGF-b/SMAD3 reporter, GFP fluorescence, 18 h; TGF-beta stimulated, 500 pg/mL final; note: % is set by controls: 0 for no effect and ±100 for the full control effect; nearly all actives have a fitted effect of over 65% in size
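First, reporter cells (HEPG2 CAGA-GFP) rested 2 h at 37 degrees C. Next, compounds were pinned in and TGF-beta added to 500 pg/mL final. After 18 h, GFP was imaged per cell and summed per well.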
HepG2 viability – kills HepG2 cells in TGF-b inhibitor counter-screen; HepG2 CAGA-GFP viability, ATP luminescence, 18 h; Potency, µM (titrated, usually from 46.1 µM), for the others: top-dose activity change, negative = cytotoxicity, most hits filed as cytotoxic; 0.76% of 410,000 active
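HepG2 CAGA-GFP cells (1000/well, DMEM with 1% FBS) received compound, then TGF-beta at 500 pg/mL final, and were incubated 18 hours at 37 degrees C. Viability was read by CellTiter-Glo luminescence. Media-only wells were set as complete cell-killing and DMSO as no toxicity.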
ATXN2 expr inh – ATXN2 expression inhibition | Potency, µM (titrated, usually from 57 µM), for inactives: at the top dose activity change, negative = inhibition, usual class: inhibitors | HEK-293 ATXN2-luciferase reporter, luminescence, 24 h | 0.72% of 360,000 active; note: % is set by controls: 0 for no effect and ±100 for the full control effect; nearly all actives have a fitted effect of over 55% in size
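ATXN2-luciferase reporter cells (luciferase flanked by upstream and downstream ATXN2 gene portions) were treated 24 h at 37 °C with compounds at up to 57 uM. SteadyGlo luminescence gave expression; GF-AFC fluorescence gave viability.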
S2 tox – reduces viability in counter-screen for ATXN expression inhibitors | 0.49% of 400,000 active | S2 cells (HEK-293 line with an ATXN2-luciferase reporter) viability, CellTiter-Fluor protease fluorescence, 24 h | Potency, µM (highest dose often 56.7 µM), actives largely listed as cytotoxic; note: nearly all actives have a fitted effect of over 40% in size
HT1080-NT tox – kills 2HG-producing HT-1080-NT fibrosarcoma cells | HT-1080-NT fibrosarcoma viability, CellTiter-Glo ATP luminescence, 48 h | Potency, µM (doses to about 46.1 µM), for inactives: at the highest dose activity, negative = less viability, usual class: cytotoxic | AID 686970 | 1.6% of 360,000 active;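 note: NT is the 2HG producing partner of a matched IDH1 knockdown line; 0% = DMSO-treated cells and -100% = media-only wells without cells; nearly all actives have a fitted effect of over 55% in size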
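Compounds were tested in concentration-response format on HT-1080-NT cells for 48 hours at 37 degrees C. Cell viability came from CellTiter-Glo luminescence; curves were classified by r2, response magnitude and activity.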
Active calls of the source: *; i = inactive; ? = inconclusive; . = no result given; [ ] = remark or other dose. Shown are actives, neighbours in structure and some others; about 3.9% of the full set was active somewhere. Calls come from the whole dose curve; as a rule, active = well fitted curve in the direction sought with a large enough effect; inconclusive = small, poorly fitted or top-dose-only effect, or another doubt; inactive = no such curve, though single readings can be large; an effect the other way counts as inactive or inconclusive. Potency is the fitted concentration of half-maximal effect.

SMILES	HT1080 IDH1KD tx	TGFb SMAD3 inh	HepG2 viability	ATXN2 expr inh	S2 tox	HT1080-NT tox
COc1ccc2cc1Oc1ccc(cc1)CC1c3c(cc(OC)c4c3Oc3cc5c(cc3O4)CCNC5C2)CCN1C (configuration not stated)	18µM*	10µM*	-103%	11µM*	8.4µM*	?
CCCCc1c(Cc2ccccc2)ncn1CCc1ccccc1OC	18µM*	.	.	14µM*	.	?
Clc1cc2cccnc2c2ncccc12	-5%	?	-41%	-32%	?	0%
Cc1cccc(OCCCCn2c(C3CC(=O)N(c4ccccc4Cl)C3)nc3ccccc32)c1 (configuration not stated)	.	?	3%	-18%	i	.
Cc1cc(Br)ccc1NC(=O)c1cc2c(=O)n(C)c3cc(Cl)ccc3c2s1	.	4%	-11%	5%	i	.
CC(C)(C)n1nnnc1C(c1cccs1)N(Cc1cccnc1)Cc1ccccc1Cl (configuration not stated)	?	18µM*	-32%	?	?	?
COC(=O)c1c(NC(NC(=O)CC(C)C)C(Cl)(Cl)Cl)sc2c1CCC2 (configuration not stated)	-14%	?	-4%	-15%	i	1%
Cc1ccccc1C(=O)NNc1ccc(-c2csnn2)cc1	8.2µM*	-18%	-11%	-33%	i	?
CC(C)(C)OC(=O)N[C@H]1CCCCCC=C[C@@H]2C[C@@]2(C(=O)NS(=O)(=O)C2CC2)NC(=O)[C@@H]2C[C@@H](OC(=O)N3Cc4cccc(F)c4C3)CN2C1=O	.	.	.	2%	.	.
Nc1nonc1C(=O)N/N=C/c1cc(Br)ccc1O	2.1µM*	-3%	9%	-33%[11.3 µM]	i	?
COc1ccc(/C=C/C(=O)Nc2ccccc2C)cc1S(=O)(=O)N1CCOCC1	-1%	?	-22%	.	?	13µM*
COc1ccc(-c2nn(-c3cccc(F)c3)c3c2cnc2cc(OC)c(OC)cc23)cc1	.	7%	-1%	1%	i	.
O=C(N/N=C/c1ccc([N+](=O)[O-])o1)c1cc2c(ccc3ccccc32)o1	8%	-8%	-19%	-34%	i	0%
COc1ccc(OC)c(NC(=O)c2nc(S(=O)(=O)Cc3ccc(F)cc3)ncc2Cl)c1	.	6.3µM*	8.9µM*	.	.	.
Cc1nc(SCC(=O)N2CCCCCC2)c2c(=O)n(C)c(=O)n(CC(C)C)c2n1	-10%	16µM*	-48%	.	i	?
O=C(CC(Cl)(Cl)Cl)N1CCN(/[N+]([O-])=N/Oc2ccc([N+](=O)[O-])cc2[N+](=O)[O-])CC1	.	?	-112%	.	.	.
COc1ccc(Cl)cc1NC(=O)Cc1ccc(NC(=O)N2CCCCc3ccccc32)cc1	.	-22%	-6%	6%	i	.
CCOc1cc(/C=C2/SC(=S)NC2=O)ccc1OC(=O)c1ccco1	?	14%	-27%	16%	?	12µM*
Cc1nn(-c2ccccc2)c(C)c1/C=N/NC(=O)c1cc(-c2ccc(Br)s2)[nH]n1	?	2%	5%	?	?	?
CCOC(=O)c1[nH]c(C)c(C(=O)Nc2ccc(C)cc2C)c1C	12µM*	-4%	-5%	4%	i	?
O=C(OCCC12CC3CC(CC(C3)C1)C2)c1ccc(NCc2cc(O)ccc2O)cc1	7.3µM*	?	-90%	?	.	6.5µM*
CCn1c2ccccc2c2nnc(SCCCn3c(=O)[nH]c4ccccc43)nc21	17%	-2%	3%	?	20µM*	-1%
Cc1cccc(NC(=S)NC2CC3CCCC(C2)N3Cc2cccs2)c1C (configuration not stated)	?	-7%	-31%	-8%	i	11µM*
C[C@@H]1CN(Cc2ccc3c(c2)CN(Cc2cccc4c2OCO4)CCO3)C[C@H](C)O1	.	.	.	.	i	.
O=C(CCC(=O)Nc1ccc(Cl)cc1Cl)N/N=C/c1ccc([N+](=O)[O-])o1	?	11µM*	16µM*	?	?	?
SMILES	HT1080 IDH1KD tx	TGFb SMAD3 inh	HepG2 viability	ATXN2 expr inh	S2 tox	HT1080-NT tox
O=C1NC(=O)c2cc(Br)cc3cccc1c23	?	12%	3%	-13%	i	9%
CCOc1ccccc1NC(=O)Cn1c(=O)n(Cc2nc(C)no2)c(=O)c2ccccc21	.	-15%	-20%	.	.	.
C[C@@H]1[C@H](c2ccccc2)OCCS(=O)(=O)N1Cc1ccccc1F	.	-35%	-20%	.	.	.
COc1ccccc1/C=C/c1nc2ccccc2[nH]1	.	0%	8.9µM*	.	.	.
CCCn1c(NC(=O)c2cccc(S(=O)(=O)N3CCCC3)c2)nc2ccccc21	?	14µM*	-44%	16µM*	?	?
COc1ccc(O)c(C(=O)N2CCC3(CC2)c2ccccc2[C@@H](NC(=O)c2ccccn2)[C@@H]3OC)c1	.	.	.	.	i	.
Cc1cnc(NC(=O)C2CC(=O)N(c3cccc(Cl)c3)C2)s1 (configuration not stated)	1%	?	1.8µM*	0.56µM*	?	-2%
Cc1cccc(C(=O)N(Cc2ccccc2F)C2CCS(=O)(=O)C2)c1 (configuration not stated)	.	-15%	-2%	.	.	.
CC(C)(C)C(=O)Cn1c(=O)n(CCCCCC(=O)NCc2ccc3c(c2)OCO3)c(=O)c2sccc21	.	?	-16%	.	.	.
CCOc1cc(CNCCSc2nnnn2C)cc(Br)c1OCc1ccccc1	?	?	-62%	-36%	?	?
O=C(NCCCn1ccnc1)c1ccc(N2CCCCCC2)c([N+](=O)[O-])c1	5.8µM*	7%	0%	.	i	23µM*
COc1ccc(C(=O)c2c(C(F)(F)F)oc3c2C(=O)c2ccccc2C3=O)cc1OC	?	4µM*	3.5µM*	?	28µM*	9.2µM*
CCN1CCN(CCNC(=O)CCCCCn2c(=O)[nH]c3cc(C(=O)OC)ccc3c2=O)CC1	-6%	26%	-1%	2%	i	8%
Nc1ccc2nn(-c3ccccc3)nc2c1	-13%	-28%	-23%	27%	.	-6%
CCOC(=O)Nc1ccc2c(c1)C(=NO)c1ccccc1-2	11%	0%	-23%	19%	?	2%
CCOc1ccc(-n2c(C)cc(C(=O)CCl)c2C)cc1	8.2µM*	13µM*	-96%	24µM*	.	7.3µM*
